Assay results from publication PMC4336329 (PLoS ONE, 2015).
In all, about 310,000 compounds went through this assay and about 14,000 (4.5%) showed an effect of 50% or more. The effect is printed as a negative number. Shown is part of a subset that was picked to be rich in strong results.

Each compound was assayed against human ether-à-go-go-related gene (hERG) potassium channel (human, UniProt Q12809) (assay: primary screen, population patch clamp on CHO cells stably expressing hERG; higher = less effect of the substance).
Chain of human ether-à-go-go-related gene (hERG) potassium channel (Q12809 whole entry, looked up): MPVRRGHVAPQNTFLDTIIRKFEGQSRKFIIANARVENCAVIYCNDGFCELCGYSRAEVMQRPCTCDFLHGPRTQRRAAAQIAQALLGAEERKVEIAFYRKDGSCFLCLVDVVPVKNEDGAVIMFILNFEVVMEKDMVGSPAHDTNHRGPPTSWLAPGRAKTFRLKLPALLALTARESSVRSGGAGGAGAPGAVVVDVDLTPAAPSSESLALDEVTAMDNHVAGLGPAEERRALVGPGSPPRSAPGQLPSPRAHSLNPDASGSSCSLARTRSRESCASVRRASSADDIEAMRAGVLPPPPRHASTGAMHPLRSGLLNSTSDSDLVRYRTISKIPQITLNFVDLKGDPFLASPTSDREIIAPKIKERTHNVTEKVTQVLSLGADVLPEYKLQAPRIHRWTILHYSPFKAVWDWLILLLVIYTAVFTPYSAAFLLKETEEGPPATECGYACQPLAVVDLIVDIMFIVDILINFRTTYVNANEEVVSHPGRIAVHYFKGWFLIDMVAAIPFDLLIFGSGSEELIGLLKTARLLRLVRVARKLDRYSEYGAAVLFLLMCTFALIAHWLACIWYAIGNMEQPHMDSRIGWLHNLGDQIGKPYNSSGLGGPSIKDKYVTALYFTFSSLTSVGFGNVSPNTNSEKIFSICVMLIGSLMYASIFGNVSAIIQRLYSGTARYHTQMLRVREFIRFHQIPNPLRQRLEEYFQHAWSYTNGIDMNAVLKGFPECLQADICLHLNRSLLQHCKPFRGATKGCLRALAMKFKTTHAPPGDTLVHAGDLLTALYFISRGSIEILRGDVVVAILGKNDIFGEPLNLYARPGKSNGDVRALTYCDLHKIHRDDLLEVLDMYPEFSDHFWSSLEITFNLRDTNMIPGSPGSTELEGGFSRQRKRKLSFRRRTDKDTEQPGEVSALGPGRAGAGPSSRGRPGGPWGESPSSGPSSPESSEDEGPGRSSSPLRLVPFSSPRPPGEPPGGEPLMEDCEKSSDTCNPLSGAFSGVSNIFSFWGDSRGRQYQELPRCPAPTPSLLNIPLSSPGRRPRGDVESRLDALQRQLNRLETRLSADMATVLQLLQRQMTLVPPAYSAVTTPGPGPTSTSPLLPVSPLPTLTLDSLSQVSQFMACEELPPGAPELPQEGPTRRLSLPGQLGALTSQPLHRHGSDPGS
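Further: peak tail current of the secondary pulse compared with the same well before compound.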

Row | SMILES | hERG current change (%, negative = inhibition) at 10uM [%]
1 | COc1ccc2c(C)cc(SCC(=O)Nc3cccnc3Cl)nc2c1 | 10.3
2 | CSCCC(NC(=O)c1ccccc1Br)C(=O)NNC(=O)c1csc(N2CCOCC2)n1 (stereo not shown) | -33.5
3 | CC(C(=O)Nc1ccccc1)N(C)Cc1cccs1 (stereo not shown) | 8.67
4 | Cc1cnc(C(=O)OCC(=O)Nc2c(Cl)cc(Cl)cc2Cl)cn1 | 12.7
5 | C=C(C)Cn1c(=O)c2c(nc3n2CC(C)CN3Cc2ccccc2)n(C)c1=O (stereo not shown) | -65.6
6 | CCN(CC)CCN(Cc1cc2ccc(C)cc2[nH]c1=O)C(=S)Nc1ccccc1C(=O)OC | -64.2
7 | CN(Cc1ccccc1)C(=O)CSc1nc2ccccc2c(=O)n1Cc1ccco1 | -3.56
8 | O=C(NCCc1ccccc1)C(=S)N1CCCCC1 | 9.48
9 | CCOC(=O)C1(CC2CC2)CCN(Cc2cn[nH]c2-c2ccccc2)CC1 | -79.5
10 | Cc1onc(-c2c(Cl)cccc2Cl)c1C(=O)Nc1nc(C(C)(C)C)cs1 | -26.4
11 | Cc1ccc2c(cnn2C(=O)CCCC(=O)NCc2ccc(F)cc2)c1 | -9.47
12 | CCOc1ccccc1NC(=O)CSc1nnc(-c2ccccn2)n1Cc1ccco1 | -67.3
13 | O=C(c1ccco1)N1CCN(S(=O)(=O)c2ccc(Br)s2)CC1 | -16
14 | COc1ccc(S(=O)(=O)N2CCCCCC2)cc1NC(=O)c1ccccc1 | 10.5
15 | C=CCN(CC=C)C(=O)C1CCN(Cc2ccc(OCc3ccccc3)cc2)CC1.O=C(O)C(=O)O | -68
16 | COC(=O)c1ccc(C)c(NC(=O)c2ccc(CN3CCc4ccccc4C3)cc2)c1 | 6.57
17 | O=C(CCN1C(=O)/C(=C/c2ccc(Cl)cc2)SC1=S)NCCCn1ccnc1 | -23.4
18 | COc1ccc(/C=C/C(=O)c2ccc[nH]2)c(OC)c1OC | -4.89
19 | CC1CC(C)CN(CCCNC(=O)CN2C(=O)CSc3ccc(S(=O)(=O)N4CCCCC4)cc32)C1 (stereo not shown) | -50.2
20 | CCCSc1cc(N2CCCC2)nc(-c2ccccc2)n1 | 15.5
21 | CSc1nnc(C(C)(C)C)c(=O)n1/N=C/c1ccc(Cl)cc1 | 0.0206
22 | CC(C)Oc1ccc(C(=O)NCC(=O)N2CCN(S(=O)(=O)/C=C/c3ccccc3)CC2)cc1 | -67.6

Row | SMILES | hERG current change (%, negative = inhibition) at 10uM [%]
23 | CC(NS(=O)(=O)c1ccc(Cl)cc1)C(=O)Nc1ccc2c(c1)OCCO2 (stereo not shown) | -19.4
24 | Cc1ccc(/C=C/C(=O)N2CCCC(C(N)=O)C2)o1 (stereo not shown) | -8.59
25 | O=C(Nc1ccccc1F)c1ccc2c(c1)CCN2S(=O)(=O)c1ccccc1 | 19.5
26 | Cl.OC(CNC1CCCC1)COc1ccccc1Br (stereo not shown) | 7.79
27 | COc1ccc(CNC(=O)C2=CC(c3ccc(OC)c(OC)c3)=NS(=O)(=O)N2C)cc1 | -21.8
28 | CCCCCCCNC(=O)C1(CC2CC(c3cccc(Br)c3)=NO2)CCNCC1 (stereo not shown) | -70.3
29 | Cl.O=C(NCCN1CCCC1)c1ccc(Br)cc1 | -11.9
30 | CCC1(C)NC(=O)N(CC(=O)N2CCC(Cc3ccccc3)CC2)C1=O (stereo not shown) | 3.65
31 | CCn1c(CCNC(=O)c2ccc(OC)cc2)nnc1SCc1ccc(Cl)cc1Cl | -65.6
32 | O=C(O)c1ccc2c(c1)SC1=NS(=O)(=O)CCN12 | 8.48
33 | CC(=O)OCC(OC(C)=O)C(OC(C)=O)C(OC(C)=O)C(=O)Nc1ccccc1 (stereo not shown) | 16.6
34 | COc1cccc(/C=N/NC(=S)NCCc2ccccc2)c1 | 10.5
35 | COCCCNC(=O)Cn1nnc(-c2ccc(NC(=O)c3ccccc3OC)cc2)n1 | 6.89
36 | O=C1c2ccccc2C(=O)N1OCCOCCOCCON1C(=O)c2ccccc2C1=O | -29.2
37 | O=[N+]([O-])c1ccccc1S(=O)(=O)NCCSc1ccccc1 | 4.87
38 | COc1cccc(-c2cc(C(=O)Nc3ccccc3)c3ccccc3n2)c1 | 8.07
39 | Cc1ccc(S(=O)(=O)/C(C#N)=C/c2c(N3CCN(C)CC3)nc3ccccn3c2=O)cc1 | -59.1
40 | O=C(CCC(=O)NNC(=O)COc1ccc(Br)cc1Br)NCc1ccccc1 | 16.9
41 | O=C(NCCO)/C(=C\c1cccs1)NC(=O)c1cccs1 | 18.7
42 | COc1cccc(N2CCN(C(=O)CCc3nnc4ccc(N5CCCC5)nn34)CC2)c1 | -28.7
43 | Fc1ccc(CSc2nnc(-c3cnccn3)n2Cc2ccco2)cc1 | -52.2
44 | N#Cc1nc(COc2cccc(Cl)c2)oc1N1CCN(c2ccccc2)CC1 | -4.18

Row | SMILES | hERG current change (%, negative = inhibition) at 10uM [%]
45 | COCCNC(=O)C(c1cccs1)N(CCc1ccccc1)C(=O)Cn1nnc2ccccc21 (stereo not shown) | 6.51
46 | Cc1cc2c(ncn2C)c(NS(=O)(=O)c2ccc(Cl)cc2)c1C | -1.18
47 | CN(C)S(=O)(=O)c1ccc(S(=O)(=O)N2CCN(CCC#N)CC2)cc1 | -1.43
48 | CN1CCC(OC(=O)c2ccccc2)CC1.Cl | 7.92
49 | CCn1c(=O)cc(OCC(=O)O)c2ccccc21 | 10.6
50 | Cc1cccc(C)c1N(CC(=O)N(C)Cc1ccccc1)S(C)(=O)=O | 3.99
51 | O=C(Cc1ccc(Cl)cc1)Nc1ccc(CN2CCCCC2)cc1 | -64.9
52 | COC(=O)C1=C(c2ccc(OC)c(OC)c2)C[C@@H]2CC[C@H]1N2C(=O)NCCOc1ccccc1Cl | -12.7
53 | COc1ccc(/C=N/NC(=S)NCC2CCCO2)cc1 (stereo not shown) | 6.97
54 | O=C(/C=C/c1ccc(Cl)cc1)NCCCN1CCOCC1 | -71
55 | Cc1ccc(S(=O)(=O)N2CCN(C(=O)c3ccccc3)CC2)cc1 | -31
56 | CCOc1cc(C#N)ccc1OCC(=O)N1CCc2ccccc2C1 | -40.7
57 | COc1ccc(C2c3[nH]c4ccccc4c3C[C@H]3C(=O)N(c4ccccc4C(=O)NCCN4CCOCC4)C(=O)N23)cc1 (stereo partly shown) | -23.7
58 | Cn1c(/C=C/c2ccc([N+](=O)[O-])o2)nc2ccccc2c1=O | -24.2
59 | Cc1ccc(N2CC(c3nc4ccccc4n3C)CC2=O)cc1 (stereo not shown) | -21.5
60 | O=C(NCc1ccc(Cl)cc1)C(=O)NCC1OCCN1C(=O)c1cccs1 (stereo not shown) | -7.77
61 | CCOc1ccc(N(CC(=O)Nc2ccccc2C(=O)NC(C)CC)S(C)(=O)=O)cc1 (stereo not shown) | -13.3
62 | CCn1ncc(CN2CCCC(C(=O)c3cccc(OC(C)C)c3)C2)c1C (stereo not shown) | -19.8
63 | O=C(Nc1cc(Cl)ccc1-n1cncn1)c1cc(S(=O)(=O)N2CCOCC2)ccc1F | -34.7
64 | N#C/C(=C\c1cccnc1)C(=O)Nc1ccccc1 | 4.04
65 | Cc1sc2ncnc(N3CCC(C(=O)NNC(=O)COc4ccccc4Cl)CC3)c2c1C | -38.6
66 | O=C1CCC(=O)N1OCCCOc1ccccc1 | -2.09

Row | SMILES | hERG current change (%, negative = inhibition) at 10uM [%]
67 | CC(C)(C)C(=O)Nc1ccc(N=Nc2ccccc2)cc1 | -0.305
68 | CCOC(=O)C1(CCc2ccccc2)CCN(Cc2ccc3c(c2)OCCO3)CC1 | -84.4
69 | CCC(C)c1ccc(S(=O)(=O)N2CCN(C(C)C(=O)NC3CCCC3)CC2)cc1 (stereo not shown) | -79.1
70 | CNP(=O)(Oc1ccccc1)OC12CC3CC(CC(C3)C1)C2 (stereo not shown) | -2.75
71 | COc1ccc(S(=O)(=O)N2CCOC23CCN(C(=O)c2ccc(Cl)cc2Cl)CC3)cc1 | -68.9
72 | C=CCc1cccc(CNc2nc3ccccc3n2CCC)c1O | 5.13
73 | O=C(CS(=O)(=O)c1ccccc1)Nc1nc(-c2ccc(F)cc2)cs1 | 16.6
74 | O=C1OC2(c3ccccc3)C3CCCC2C13 | 11.1
75 | CN(C)CCNC(=O)c1cc2c(s1)-c1ccc(Cl)cc1SC2 | -81.1
76 | CCCC(=O)Nc1ccc(Oc2ccc(NC(=O)CCC)cc2)cc1 | 2.76
77 | Cc1cccn2c(CN3CCSCC3)c(C(=O)N3CCOCC3)nc12 | 0.407
78 | C[C@H](NC(=O)OC(C)(C)C)C(=O)N/N=C/c1ccc2nccnc2c1 | 21.7
79 | c1ccc(Cn2nnc3c(N4CCc5ccccc5C4)ncnc32)cc1 | -21.5
80 | Cc1ccc(C(=O)N/C(=C\c2cccs2)C(=O)NCCc2ccccn2)cc1C | -1.92
81 | Cc1ccc(C(=O)C[n+]2cc(-c3ccc(C)cc3)n3c2CCCCC3)cc1.[Br-] | -53.1
82 | Cc1ccc(O)c(C(CC(=O)N2CCCC2)c2ccccc2)c1 (stereo not shown) | -18.9
83 | Cc1ccc(-n2c(CSc3nc(C)cc(C)n3)nnc2SCC(=O)N2CCCC2)cc1 | -8.81
84 | COC(=O)C(O)(c1ccc(NC(=O)c2ccco2)c(OC)c1)C(F)(F)F (stereo not shown) | -6.24
85 | Cc1ccc(NC(=O)CSc2nnc(-c3cnccn3)n2Cc2ccco2)cc1 | -21.3
86 | O=C(Nc1cc(Cl)ccc1-n1cncn1)c1cccc(S(=O)(=O)N2CCOCC2)c1 | -61.9
87 | CC(C(=O)Nc1ccc(Cl)cc1)N(C)Cc1cccs1 (stereo not shown) | -15
88 | OC(CNCC1CCCCC1)COc1ccccc1 (stereo not shown) | -0.428
